# Source: PubChem (National Center for Advancing Translational Sciences (NCATS))
# Most compounds without a hit are left out; they make up all but 19% or so of the library.
# AMA1-RON2 inh: disrupts binding of P. falciparum AMA1 to RON2 | AlphaScreen AMA1-biotinylated RON2 peptide binding | Potency, µM (doses to about 58.2 µM), for inactives: at the highest dose activity change, negative = inhibition, hits mostly inhibitors | 360,000 compounds, 0.2% hits | AID 720542;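 also: potency is read from the fitted curve at half-maximal effect; 0% = vehicle wells and -100% = peptide control; nearly all actives have a fitted effect of over 45% in size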
#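 AMA1 (3D7) with his tag at 25 nM final met compounds first, then biotinylated RON2 peptide at 25 nM; detection used donor plus acceptor beads, 10 µg/mL apiece, read by AlphaScreen after 30 min at room temperature.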
# Shiga inhibitor: blocks Shiga toxin action in Vero cells | Vero cells, Shiga toxin protein synthesis inhibition reporter | inhibition, % at 38.7 µM | 290,000 compounds, 9.2% hits | AID 2315; in the data active = inhibition mostly above about 28%, no sharp cut-off; inactive = mostly below about 43%; also: 0% is about no effect
# SARS PLpro yeast: blocks SARS-CoV papain-like protease in a yeast assay; S. cerevisiae expressing SARS-CoV PLpro, growth rescue; Potency, µM (highest dose often 32.9 µM), inactives show at the top dose activity, positive = growth rescue, hits mostly activators; 330,000 compounds, 0.19% hits; AID 485353; calls by dose curve; also: potency is read from the fitted curve at half-maximal effect; 0% is about no effect; nearly all actives have a fitted effect of over 55% in size
# Cycloheximide cs: counter-screen for Shiga toxin inhibitors: cycloheximide protein synthesis inhibition | cell reporter, cycloheximide protein synthesis inhibition counterscreen | 300,000 compounds, 12% hits | max response, %; in the data active = max response mostly above about 13%, no sharp cut-off; inactive = mostly below about 14%; also: read at 38.3 µM for the half of the compounds with a filed dose; 0% is about no effect
# Pf growth 48h: inhibits P. falciparum growth in the first generation, 48 h; P. falciparum luciferase growth in erythrocytes, 48 h; Potency, µM (titrated, usually from 28.7 µM), inactives show top-dose activity change, negative = inhibition, hits mostly inhibitors; 310,000 compounds, 5.9% hits; also: potency is read from the fitted curve at half-maximal effect; % is scaled to controls: 0 for no effect and ±100 for the full control effect
#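 Cell-based growth assay: transgenic P. falciparum expressing firefly luciferase, cultured in red cells within RPMI 1640 containing 0.5% w/v Albumax, 24 mM bicarbonate and gentamycin. A drop in luciferase activity indicates inhibition.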
# Pf growth 96h: P. falciparum growth inhibition at 96 hours. P. falciparum luciferase reporter growth, 96 h. Potency, µM (titrated, usually from 28.7 µM), for the others: top-dose activity change, negative = inhibition, most hits filed as inhibitors. 320,000 compounds, 6.9% hits; also: potency is read from the fitted curve at half-maximal effect; % is scaled to controls: 0 for no effect and ±100 for the full control effect
#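 Two parasite generations (96 h, 37 C, 5% CO2) of compound exposure in infected erythrocytes (0.05% parasitemia, 2% hematocrit). Luciferase-reporter P. falciparum; decreased luminescence indicates inhibited growth, aimed at apicoplast-acting delayed death.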
# * marks the source's active call; other numbers are inactive results; i = inactive; ? = inconclusive; . = no result given. Unless noted, calls follow the shape of the dose curve; as a rule, active = well fitted curve in the direction sought with a large enough effect; inconclusive = small, poorly fitted or top-dose-only effect, or another doubt; inactive = no such curve, though single readings can be large; an effect the other way counts as inactive or inconclusive.
SMILES,AMA1-RON2 inh,Shiga inhibitor,SARS PLpro yeast,Cycloheximide cs,Pf growth 48h,Pf growth 96h
CC(C)CNc1nc2c(c(=O)n(C)c(=O)n2C)n1Cc1cccc(Br)c1,0%,14,2%,-2,12µM*,19%
CCOC(=O)C1=C(C)N=c2s/c(=C\c3ccc(O)c([N+](=O)[O-])c3)c(=O)n2C1c1ccccc1OC (centres undefined),-5%,-3,-10%,2,?,-95%
CC(=O)Nc1ccccc1C(F)(F)F,-12%,-7,0%,-2,?,6%
COc1ccc(CNC(=O)C/C(C)=N/NC(=O)c2ccc(OC)cc2OC)cc1,69%,47*,0%,14,4%,-2%
Cc1ccccc1CN1C(=O)CN(S(C)(=O)=O)CC1(C)C(=O)Nc1ccc2c(c1)OCCO2 (centres undefined),-9%,.,.,.,.,.
C/C(=N\NC(=O)c1cccc(C)c1)c1cccc(NC(=O)c2ccco2)c1,29%,32,-4%,19*,37%,0%
CCOC(=O)Cn1nc(NC(=O)c2cc(OC)cc(OC)c2)cc1C,14%,-9,4%,5,5%,1%
Cc1cc(=O)oc2cc3oc(=O)cc(C)c3cc12,14%,.,-4%,1,3%,4.7µM*
O=C(Nc1cccc(-c2cn3c(n2)SCC3)c1)c1ccc2ccccc2n1,53%,133*,-4%,45*,88%,i
Nc1nc(-c2cccs2)c(-c2cccs2)s1,-12%,-6,-7%,-2,.,33%
CCOc1ccc(-c2c(=O)n(OCc3nc4ccccc4[nH]3)c3ccccc3[n+]2[O-])cc1,-6%,32*,-1%,19,-27%,?
COc1ccccc1NC(=O)N1CCN(CCc2ccccc2)CC1,-8%,3,0%,1,4.1µM*,-4%
CC(C)(C)c1ccc(OCCNC(=O)c2ncn[nH]2)cc1,89%,-3,-6%,6,.,?
O=C(CSc1nnc(-c2cccs2)n1CC1CCCO1)c1cc2ccccc2o1 (centres undefined),-2%,-12,-8%,9,30%,12µM*
COc1ccc(C(=O)c2coc3ccc(O)c(CN4CCCC4)c23)cc1,-8%,-5,2%,-2,.,?
Nc1ccc(N2CCOCC2)cc1C(F)(F)F,-10%,-34,0%,-3,9%,1%
Cc1nnc(NC(=O)C(C)Sc2nnc(CNC(=O)c3ccccc3F)n2C)s1 (centres undefined),-8%,.,13%,.,-8%,?
COc1ccc(-c2cc(C(F)(F)F)c(C#N)c(SCC(=O)O)n2)cc1OC,.,-15,5%,3,-14%,-8%
Cc1nc2ccc(NC(=O)NCCCO)cc2s1,5%,49*,0%,16*,47%,16%
Cn1c(=O)c2c(nc(N3CCN(c4ccccn4)CC3)n2Cc2ccccc2Cl)n(C)c1=O,1%,-19,1%,-1,9.3µM*,13µM*
N=c1oc2cc(O)ccc2cc1C(=O)Nc1nc2ccccc2s1,10%,32,-4%,64*,118%,?
COc1ccc(/C=N/NC(=O)c2cccnc2)cc1COc1ccc(NC(C)=O)cc1,33%,16,-2%,9,12%,41%
Cc1ccnc(SCC(=O)N2CCc3ccccc3C2)n1,-2%,3,-1%,-2,?,2%
C[n+]1ccc(/C=C/c2ccc(Br)cc2)cc1,-17%,3,-6%,4,0.33µM*,1.3µM*
CCNC(=S)NNC(=O)c1cc(-c2ccccc2C)nc2ccccc12,44%,19,5%,2,?,?
COc1cc2nc(=S)n3[nH]c(CCn4nc(C)cc4C)nc3c2cc1OC,16%,-3,3%,9,2.9µM*,-10%
CC(Oc1ccc(F)cc1)C(=O)Nc1cc(S(=O)(=O)N2CCCCC2)ccc1N1CCN(C)CC1 (centres undefined),-1%,.,.,.,.,.
COC(=O)C1=C(C)N(C)C(=O)/C1=C\c1ccco1,-17%,-14,4%,-4,23%,21%
c1ccc(Nc2c3c(nc4ccccc24)CCC3)cc1,-7%,1,-1%,1,?,9%
